Laboratory results reported in PubChem BioAssay (Tox21).
“And” between values parts separate entries of the source, which are not always exact repeats. Equal values may be shown once. Results filed as inconclusive are left out. More than one record can exist for a structure, and the calls need not agree. The source made the active and inactive calls. Unless noted, the call rests on the fitted dose curve.

How the values were obtained:
[1] = Nuclear factor erythroid 2-related factor 2/antioxidant responsive element (Nrf2/ARE) small molecule agonists: qHTS cell viability counter screen in human keratinocytes (AID 1919968; active means well fitted curve in the direction sought with a large enough effect in the repeat runs; an effect the other way counts as inactive or inconclusive; further: nearly all actives have a fitted effect of over 55% in size; further: potency means the concentration at half of the fitted maximal effect)
Outline: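 Cytotoxicity was multiplexed with the Nrf2/ARE luciferase assay in the same wells. Stably transfected HaCaT keratinocytes were treated with test compounds for 23 h at 37 C. Cell viability was then measured by CellTiter-Fluor fluorescence.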

[2] = Nuclear factor erythroid 2-related factor 2/antioxidant responsive element (Nrf2/ARE) small molecule agonists: luciferase reporter gene qHTS assay in human keratinocytes (AID 1919969); further: nearly all actives have a fitted effect of over 35% in size; further: potency means the concentration at half of the fitted maximal effect
[3] = target: Gonadotropin-releasing hormone receptor (Homo sapiens) (UniProt P30968); test: Human gonadotropin-releasing hormone receptor (GnRHR) small molecule agonists, calcium flux assay in GnRHR-HEK293 cells (AID 1920063); further: nearly all actives have a fitted effect of over 35% in size
Chain of Gonadotropin-releasing hormone receptor (Homo sapiens) (P30968 whole entry, looked up): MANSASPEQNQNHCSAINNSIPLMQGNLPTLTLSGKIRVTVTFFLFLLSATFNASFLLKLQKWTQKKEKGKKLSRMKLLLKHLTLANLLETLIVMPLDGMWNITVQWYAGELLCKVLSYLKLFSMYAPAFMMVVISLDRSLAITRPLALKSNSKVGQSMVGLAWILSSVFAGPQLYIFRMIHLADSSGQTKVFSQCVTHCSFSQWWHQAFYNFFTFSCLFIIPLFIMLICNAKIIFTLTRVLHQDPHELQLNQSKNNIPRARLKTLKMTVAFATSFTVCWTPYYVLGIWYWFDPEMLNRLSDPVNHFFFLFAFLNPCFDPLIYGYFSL
Outline: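 Agonist activity was measured as intracellular calcium flux in HEK293 cells engineered to stably express human GnRHR. After dye loading for 1 hour at 37 C, compounds in DMSO were added and fluorescence was followed for 3 minutes.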

[4] = p53 small molecule agonists, cell-based qHTS assay with human liver microsomes (AID 1963577)
Outline: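 p53RE-bla cells, 4,000/well, compound added after 5 h, with human liver microsomes 0.5 mg/mL and NADPH 0.5 mg/mL final; 16 h at 37 C, then LiveBLAzer 2 h RT, fluorescence.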

[5] = p53 small molecule agonists, cell-based qHTS assay with rat liver microsomes (AID 1963578)
Outline: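 p53RE-bla cells, 4,000/well, pre-incubated 5 h, then given compounds plus rat liver microsomes (0.5 mg/mL final) and NADPH (0.5 mg/mL final). Incubation 16 h at 37 C; beta-lactamase reporter read by LiveBLAzer fluorescence after 2 h at room temperature.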

[6] = p53 small molecule agonists, cell-based qHTS assay with human liver microsomes: qHTS cell viability counter screen (AID 1963579); further: nearly all actives have a fitted effect of over 45% in size
Outline: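 p53RE-bla cells, 4,000/well, dosed 5 hours after plating, with human liver microsomes (0.5 mg/mL final) plus NADPH (0.5 mg/mL final), 16 hours at 37 C. Viability read as CellTiter-Glo luminescence after 30 min at room temperature.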

[7] = p53 small molecule agonists, cell-based qHTS assay with rat liver microsomes: qHTS cell viability counter screen (AID 1963580); further: nearly all actives have a fitted effect of over 45% in size
Outline: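 Rat liver microsome (0.5 mg/mL final) and NADPH (0.5 mg/mL final) co-incubation with compounds for 16 h at 37 C on HCT-116 p53RE-bla cells; cytotoxicity taken from intracellular ATP luminescence.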

[8] = p53 small molecule agonists, cell-based qHTS assay: qHTS cell viability counter screen (AID 1963581); further: nearly all actives have a fitted effect of over 45% in size
Outline: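 Viability was counter-screened in parallel with the p53 agonist reporter by measuring intracellular ATP luminescence in the same HCT-116 p53RE-bla wells after 16 h compound treatment at 37 C.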

[9] = p53 small molecule agonists, cell-based qHTS assay (AID 1963582; active means well fitted activation curve with a large enough effect in the signal ratio in the repeat runs, not every such curve was filed as active; the % refers to the signal ratio)
Outline: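 Cells carrying a p53-responsive bla reporter are treated with test compounds for 16 h at 37 C; beta-lactamase activity is then detected with LiveBLAzer B/G FRET substrate after 2 h at room temperature.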

[10] = target: Muscarinic acetylcholine receptor M1 (Homo sapiens) (UniProt P11229); test: Cholinergic receptor muscarinic 1 (CHRM1) small molecule antagonists, cell-based qHTS assay (AID 1963588); further: nearly all actives have a fitted effect of over 40% in size; further: potency means the concentration at half of the fitted maximal effect
Chain of Muscarinic acetylcholine receptor M1 (Homo sapiens) (P11229 whole entry, looked up): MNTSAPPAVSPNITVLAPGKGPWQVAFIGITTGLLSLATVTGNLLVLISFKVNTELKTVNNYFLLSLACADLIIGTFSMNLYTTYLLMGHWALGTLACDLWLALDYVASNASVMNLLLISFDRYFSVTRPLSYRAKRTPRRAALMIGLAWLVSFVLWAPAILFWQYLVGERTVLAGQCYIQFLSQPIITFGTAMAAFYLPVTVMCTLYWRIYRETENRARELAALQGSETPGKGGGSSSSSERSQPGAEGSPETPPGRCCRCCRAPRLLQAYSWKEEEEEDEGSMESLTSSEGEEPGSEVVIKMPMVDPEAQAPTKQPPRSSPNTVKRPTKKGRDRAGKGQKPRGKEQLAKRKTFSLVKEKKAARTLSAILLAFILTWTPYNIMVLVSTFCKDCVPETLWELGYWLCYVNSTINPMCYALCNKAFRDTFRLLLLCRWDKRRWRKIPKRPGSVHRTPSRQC
Outline: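 Compounds were tested at 15 concentrations in three independent runs. Dye-loaded CHRM1-CHO cells were exposed 5 min at room temperature before stimulation by acetylcholine added at 50nM. Intracellular calcium was read kinetically on FDSS for 3 min.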

[11] = target: Muscarinic acetylcholine receptor M1 (Homo sapiens) (UniProt P11229); test: Cholinergic receptor muscarinic 1 (CHRM1) small molecule agonists, cell-based qHTS assay (AID 1963589); further: nearly all actives have a fitted effect of over 35% in size
Outline: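 Cells were plated and incubated 18 h at 37 C/5% CO2, loaded with calcium dye for 1 h at 37 C, then treated with compounds in DMSO. Fluorescence was recorded kinetically at 1 sec intervals.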

[12] = cAMP Responsive Elements (CRE) small molecule agonists, cell-based qHTS assay (AID 1963590)
Outline: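 Cells carrying a CRE-driven beta-lactamase reporter (HEK 293T) are seeded, incubated overnight (18 h), and treated with test compounds for 3 h at 37 C; reporter activity is then detected with a FRET substrate after 2 h at room temperature.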

[13] = cAMP Responsive Elements (CRE) small molecule antagonists, cell-based qHTS assay (AID 1963591; active means well fitted inhibition curve with a large enough effect in the signal ratio in the repeat runs, not every such curve was filed as active; the % refers to the signal ratio)
Outline: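 Cells (CRE-bla HEK 293T, DMEM with 10% dialyzed FBS and 25 mM HEPES) are seeded and incubated 18 h. Compounds are added with NKH477 agonist at 0.25 uM final for 3 h, then FRET substrate for 2 h.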

[14] = target: Beta-2 adrenergic receptor (Homo sapiens) (UniProt P07550); test: Adrenergic beta2 receptor (ADRB2) small molecule antagonists, cell-based qHTS assay (AID 1963592); further: series mostly up to about 92 µM; nearly all actives have a fitted effect of over 50% in size
Chain of Beta-2 adrenergic receptor (Homo sapiens) (P07550 whole entry, looked up): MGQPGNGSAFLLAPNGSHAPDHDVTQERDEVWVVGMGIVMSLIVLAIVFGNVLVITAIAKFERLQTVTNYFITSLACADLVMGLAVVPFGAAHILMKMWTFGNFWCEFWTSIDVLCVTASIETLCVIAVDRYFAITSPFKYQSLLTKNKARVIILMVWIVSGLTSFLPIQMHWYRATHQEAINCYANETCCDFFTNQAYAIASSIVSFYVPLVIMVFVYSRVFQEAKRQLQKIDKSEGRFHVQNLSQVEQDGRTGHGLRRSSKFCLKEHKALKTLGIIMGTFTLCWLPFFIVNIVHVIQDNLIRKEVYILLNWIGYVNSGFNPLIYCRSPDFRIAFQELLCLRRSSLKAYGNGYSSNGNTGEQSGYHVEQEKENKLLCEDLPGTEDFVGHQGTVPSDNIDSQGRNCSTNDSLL
Outline: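 Assay format: CHO-ADRB2 cells, 18-20hr seeding at 37C/5% CO2, then compound plus 1nM isoproterenol agonist mix for 0.5hr RT. Homogeneous time-resolved fluorescence cAMP detection after 1hr, expressed as 665/615 nm ratio.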

[15] = target: D(2) dopamine receptor (Homo sapiens) (UniProt P14416); test: Dopamine D2 receptor (DRD2) small molecule agonists, cell-based qHTS assay (AID 1963594); further: nearly all actives have a fitted effect of over 35% in size
Chain of D(2) dopamine receptor (Homo sapiens) (P14416 whole entry, looked up): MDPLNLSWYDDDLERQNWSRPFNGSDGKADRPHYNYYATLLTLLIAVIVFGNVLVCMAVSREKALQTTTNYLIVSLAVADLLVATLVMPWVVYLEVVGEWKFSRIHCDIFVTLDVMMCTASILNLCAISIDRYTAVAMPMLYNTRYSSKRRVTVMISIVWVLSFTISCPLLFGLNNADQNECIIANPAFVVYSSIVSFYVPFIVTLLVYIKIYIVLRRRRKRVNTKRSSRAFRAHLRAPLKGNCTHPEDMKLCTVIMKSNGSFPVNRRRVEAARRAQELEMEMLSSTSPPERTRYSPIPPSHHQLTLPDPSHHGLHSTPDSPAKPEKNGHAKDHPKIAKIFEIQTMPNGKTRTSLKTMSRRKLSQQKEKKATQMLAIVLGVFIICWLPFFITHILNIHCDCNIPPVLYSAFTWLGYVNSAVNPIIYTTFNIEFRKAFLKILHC
Outline: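 cAMP accumulation in DRD2-HEK293 cells measured by HTRF after 1 h detection; compounds added 10 min before NKH477 (200nM […]) forskolin-analogue stimulation, 30 min at room temperature, with Ro20-1724 present at 0.1 mM final.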

[16] = target: D(2) dopamine receptor (Homo sapiens) (UniProt P14416); test: Dopamine D2 receptor (DRD2) small molecule antagonists, cell-based qHTS assay (AID 1963595; active means well fitted inhibition curve with a large enough effect in the signal ratio in the repeat runs, with a control signal flat; the % refers to the signal ratio)
Outline: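 HEK293 cells stably expressing DRD2 were preincubated with 0.1 mM Ro20-1724, then with compound for 10 min at room temperature. Cells were stimulated with 200 nM NKH477 plus 12 nM quinpirole for 30 min, and cAMP was read by HTRF.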

[17] = target: 5-hydroxytryptamine receptor 2A (Homo sapiens) (UniProt P28223); test: 5-hydroxytryptamine receptor 2A (HTR2A) small molecule antagonists, cell-based qHTS assay (AID 1963586); further: nearly all actives have a fitted effect of over 45% in size
Chain of 5-hydroxytryptamine receptor 2A (Homo sapiens) (P28223 whole entry, looked up): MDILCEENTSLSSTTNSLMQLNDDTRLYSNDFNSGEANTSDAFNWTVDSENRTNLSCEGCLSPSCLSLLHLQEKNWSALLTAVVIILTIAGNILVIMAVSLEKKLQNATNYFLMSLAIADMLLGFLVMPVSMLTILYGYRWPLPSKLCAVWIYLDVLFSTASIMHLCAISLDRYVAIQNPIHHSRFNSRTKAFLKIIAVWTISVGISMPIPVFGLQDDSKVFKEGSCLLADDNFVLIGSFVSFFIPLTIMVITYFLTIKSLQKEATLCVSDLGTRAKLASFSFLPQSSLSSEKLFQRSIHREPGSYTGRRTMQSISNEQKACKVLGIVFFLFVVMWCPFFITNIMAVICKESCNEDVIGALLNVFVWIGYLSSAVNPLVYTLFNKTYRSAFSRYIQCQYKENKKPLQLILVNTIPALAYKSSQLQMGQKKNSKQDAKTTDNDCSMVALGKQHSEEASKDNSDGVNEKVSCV
Outline: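 CHO cells stably expressing human HTR2A were plated for 18 h at 37 C, then loaded with calcium dye for 1 h. Compounds were preincubated 5 min at room temperature before DOI (4 nM solution) was added. Kinetic fluorescence was read for 3 min.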

[18] = target: 5-hydroxytryptamine receptor 2A (Homo sapiens) (UniProt P28223); test: 5-hydroxytryptamine receptor 2A (HTR2A) small molecule agonists, cell-based qHTS assay (AID 1963587); further: nearly all actives have a fitted effect of over 30% in size
Outline: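 Kinetic calcium-flux fluorescence (2 min, 1 sec intervals) after compound addition in agonist mode. HTR2A-CHO cells were cultured 18 h, then dye-loaded 1 h at 37 C.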

[19] = target: Beta-2 adrenergic receptor (Homo sapiens) (UniProt P07550); test: Adrenergic beta2 receptor (ADRB2) small molecule agonists, cell-based qHTS assay (AID 1963593);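 further: CHO cells stably overexpressing human ADRB2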
Outline: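 CHO cells stably over-expressing ADRB2 were plated overnight at 37C, then dosed with compounds plus a stimulation mix containing 100uM IBMX and 25uM Ro-20-1724 for 0.5hr at room temperature. cAMP was measured by HTRF competition, 1hr.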

[20] = target: KiSS-1 receptor (Homo sapiens) (UniProt Q969F8); test: Human kisspeptin (KISS1R) small molecule agonists, calcium flux assay in KISS1R-HEK293 cells (AID 1920064; active means well fitted curve in the direction sought with a large enough effect in the repeat runs; an effect the other way counts as inactive or inconclusive)
Chain of KiSS-1 receptor (Homo sapiens) (Q969F8 whole entry, looked up): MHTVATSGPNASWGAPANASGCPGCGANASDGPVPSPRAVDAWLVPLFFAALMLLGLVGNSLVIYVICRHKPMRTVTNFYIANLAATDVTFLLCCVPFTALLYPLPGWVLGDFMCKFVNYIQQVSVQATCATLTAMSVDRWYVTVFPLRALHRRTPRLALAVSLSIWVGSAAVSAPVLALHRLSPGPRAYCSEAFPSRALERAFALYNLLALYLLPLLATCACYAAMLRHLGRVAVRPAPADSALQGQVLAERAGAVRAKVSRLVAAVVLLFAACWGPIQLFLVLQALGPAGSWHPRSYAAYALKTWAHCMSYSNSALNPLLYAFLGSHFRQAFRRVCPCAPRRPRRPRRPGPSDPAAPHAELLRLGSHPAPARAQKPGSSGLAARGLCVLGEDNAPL
Outline: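 Agonist activity is monitored as intracellular calcium rise in engineered HEK293 cells carrying human KISS1R. Cells are dye-loaded for 1 h at 37 C before compound addition, and fluorescence is recorded for 3 min.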

Measured: Potency

ClCC(Cl)(Cl)Cl
not listed: [17] | [18] | [19] | [20]
inactive: all other assays above

N#Cc1nn(-c2c(Cl)cc(C(F)(F)F)cc2Cl)c(N)c1S(=O)C(F)(F)F (stereo not drawn)
active: [1] 61.5 µM
not listed: [9] | [12] | [13] | [20]
inactive: all other assays above

ClC1(Cl)C2(Cl)C3(Cl)C4(Cl)C(Cl)(Cl)C5(Cl)C3(Cl)C1(Cl)C5(Cl)C24Cl (stereo not drawn)
not listed: [6] | [16] | [19]
inactive: all other assays above

CCOP(=S)(OCC)SCn1c(=O)oc2cc(Cl)ccc21
active: [2] 32.9 µM and 61.1 µM
not listed: [4] | [5] | [12] | [13] | [19]
inactive: all other assays above

CCCCN(CC)c1c([N+](=O)[O-])cc(C(F)(F)F)cc1[N+](=O)[O-]
active: [2] 61.1 µM
not listed: [12] | [20]
inactive: all other assays above

NC(=O)CN1CCCC1=O
not listed: [7] | [10] | [11] | [16] | [17] | [18]
inactive: all other assays above

O=C(Cl)/C=C/C(=O)Cl
active: [10] 0.0011 µM
not listed: [13] | [17] | [19] | [20]
inactive: all other assays above

CCOC(=O)c1ccccc1N
not listed: [4] | [5] | [6] | [9] | [19]
inactive: all other assays above

O=C(O)C(Cl)(Cl)Br
not listed: [20]
inactive: all other assays above

CC1CC(CC2CCC(N)C(C)C2)CCC1N (stereo not drawn)
active: [1] 7.82 µM | [10] 6.04 µM
not listed: [12] | [19] | [20]
inactive: all other assays above

CCCC(=O)Cl
not listed: [20]
inactive: all other assays above

CC(C)C(C)(N)C#N (stereo not drawn)
not listed: [11] | [17] | [19] | [20]
inactive: all other assays above

Nc1ccccc1C(=O)OCCc1ccccc1
488 nM (active) and inactive: [2]
not listed: [12] | [13] | [20]
inactive: all other assays above

BrCCBr
not listed: [13] | [20]
inactive: all other assays above
